Inconclusive results are not listed. Where a call stands in place of a potency, no number is given. The source made the active and inactive calls. Unless noted, calls follow the shape of the dose curve; as a rule, active = well fitted curve in the direction sought with a large enough effect in the repeat runs; inconclusive = weak or mixed curves; inactive = no such curve, though single readings can be large; an effect the other way counts as inactive or inconclusive.
How the values were obtained:
[1] = qHTS assay to identify small molecule antagonists of the estrogen related receptor (ERR) signaling pathway - cell viability counter screen (AID 1224818); conditions: ERR reporter cell line viability counter screen; series mostly up to 46.1 µM;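 also: viability measured after 17.5 h of compound exposure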
In short: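 Cytotoxicity counter screen: fluorescence from CellTiter-Fluor, added after 17.5 h compound exposure at 37 C and read 30 min later. ERR cell line seeded at 2,000 cells/well, preincubated 6 h before dosing.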

[2] = qHTS assay to identify small molecule antagonists of the estrogen related receptor (ERR) signaling pathway (AID 1224819;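 also: luminescence from an ERR-driven luciferase reporter measured with One-Glo reagent; nearly all actives have a fitted effect of over 50% in size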); conditions: ERR reporter cell line, luciferase inhibition; series mostly up to 46.1 µM
In short: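 LOPAC library screened for antagonism as reduced One-Glo luminescence in ERR reporter cells (2,000/well). Compounds were added after 6 h pre-incubation and left 18 h at 37C; reading followed a 30 min room-temperature reagent step.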

[3] = qHTS assay to identify small molecule agonists of the estrogen related receptor (ERR) signaling pathway (AID 1224820); conditions: ERR reporter cell line, luciferase agonist mode; series mostly up to 46.1 µM; also: potency is read from the fitted curve at half-maximal effect
In short: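 An ERR cell line provided by NTP was seeded at 2,000 cells per well and allowed to settle for 6 h before compounds in DMSO were added. After 18 h at 37 C, luciferase activity was measured by One-Glo luminescence.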

[4] = system: estrogen-related receptor alpha (ERRalpha) with PGC-1alpha coactivator, human; test: qHTS assay to identify small molecule antagonists of the estrogen related receptor signaling pathway with the pleiotropic PPARgamma coactivator (PGC) (AID 1224821; calls by dose curve;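 also: lower luminescence signal means antagonism of PGC/ERR signalling; nearly all actives have a fitted effect of over 50% in size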); conditions: ERR/PGC reporter cell line, luciferase, antagonist mode; series mostly up to 46.1 µM
In short: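 A PGC/ERR cell line supplied by NTP is seeded, allowed 6 h at 37 C, and treated with test compounds in DMSO for 18 h. Signal is then measured as luciferase luminescence using One-Glo.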

[5] = qHTS assay to identify small molecule antagonists of the estrogen related receptor signaling pathway with the pleiotropic PPARgamma coactivator (PGC) cell viability counter screen (AID 1224822); conditions: ERR/PGC reporter cell line viability counter screen; series mostly up to 46.1 µM
In short: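 Viability counter-screen read by fluorescence intensity after 30 min with CellTiter-Fluor at 37 C; PGC/ERR reporter cells were exposed to compounds for 17.5 h at 37 C following a 6 h preincubation.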

[6] = qHTS assay to identify small molecule agonists of the estrogen related receptor signaling pathway with the pleiotropic PPARgamma coactivator (PGC) (AID 1224823); conditions: ERR/PGC reporter cell line, luciferase agonist mode; series mostly up to 46.1 µM; also: potency is read from the fitted curve at half-maximal effect
In short: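 Compounds dissolved in DMSO are added by pin tool to PGC/ERR cells that have settled for 6 h, and incubation continues 18 h at 37 C. Reporter output is measured as One-Glo luminescence.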

Structure (SMILES)	Potency [1]	Potency [2]	Potency [3]	Potency [4]	Potency [5]	Potency [6]
Nc1nc2[nH]c(=O)cnc2c(=O)[nH]1	inactive	inactive	inactive	inactive	inactive	inactive
O=C(O)C1CCNCC1	inactive	inactive	inactive	inactive	inactive	inactive
CCCn1c(=O)c2c(ncn2C)n(CCC)c1=O	inactive	inactive	inactive	inactive	inactive	inactive
O=C1NC(=O)C(c2ccccc2[N+](=O)[O-])=C1Nc1ccc(O)c(Cl)c1	inactive	inactive	inactive	inactive	inactive	inactive
COc1ccc2c(c1)CCC1C2CC[C@@]2(C)C1CC[C@@H]2NCCCCCCN1C(=O)C=CC1=O (stereo partly specified)	inactive	inactive	inactive	inactive	inactive	inactive
COc1cccc(-c2cc(=O)c3ccccc3o2)c1N	inactive	inactive	1960 nM (active)	inactive	inactive	1880 nM (active)
NCCCCC(=O)O	inactive	inactive	inactive	inactive	inactive	inactive
CCCCCCC/C=C\CCCCCCCCC(=O)O	inactive	inactive	inactive	inactive	inactive	inactive
CC(=O)NC[C@H]1CN(c2ccc(N3CCOCC3)c(F)c2)C(=O)O1	inactive	inactive	inactive	inactive	inactive	inactive
O=C(c1ccc(OCCCc2cnc[nH]2)cc1)C1CC1	inactive	inactive	inactive	inactive	inactive	inactive
CN=C(N)NCCC[C@H](N)C(=O)O	inactive	inactive	inactive	inactive	inactive	inactive
